# Measurements from PubChem BioAssay (Tox21).
# Records with an inconclusive call do not appear. The source made the active and inactive calls. The call rests on the fitted dose curve; in most records, active means well fitted inhibition curve with a large enough effect in the signal ratio in the repeat runs, with a control signal flat; inconclusive means weak or mixed curves, or effect the other way; inactive means flat fitted curve, though single readings scatter; the % refers to the signal ratio.
# Target: D(2) dopamine receptor (Homo sapiens) (UniProt P14416)
# Sequence (P14416 whole entry, looked up): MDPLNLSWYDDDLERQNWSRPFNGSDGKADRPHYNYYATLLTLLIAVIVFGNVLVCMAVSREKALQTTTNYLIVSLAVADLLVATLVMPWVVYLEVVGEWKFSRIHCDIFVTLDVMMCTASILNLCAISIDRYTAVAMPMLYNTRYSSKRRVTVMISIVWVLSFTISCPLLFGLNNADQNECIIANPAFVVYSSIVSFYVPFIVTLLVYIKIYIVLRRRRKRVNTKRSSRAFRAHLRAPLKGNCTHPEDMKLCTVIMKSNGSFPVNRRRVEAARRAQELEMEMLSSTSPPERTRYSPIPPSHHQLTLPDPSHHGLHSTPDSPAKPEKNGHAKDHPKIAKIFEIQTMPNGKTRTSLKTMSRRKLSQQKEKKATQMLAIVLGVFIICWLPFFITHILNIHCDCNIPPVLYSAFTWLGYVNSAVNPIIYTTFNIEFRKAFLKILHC
# Assay: Dopamine D2 receptor (DRD2) small molecule antagonists, cell-based qHTS assay (AID 1963595)
# Conditions: HEK293-DRD2 cAMP HTRF antagonist mode; series mostly up to 92.4 µM; activity change, negative = inhibition: at the top concentration
# Text: National Center for Advancing Translational Sciences [NCATS]
# Division of Preclinical Innovation [DPI]
# U.S. Environmental Protection Agency [EPA]
# National Institutes of Environmental Health Sciences [NIEHS]
# National Toxicology Program [NTP]
# U.S. Food and Drug Administration [FDA]
# DRD2 is the D2 subtype of the dopamine receptor, which is coupled to Gi subtype of G protein-coupled receptor. This G protein-coupled receptor inhibits adenylyl cyclase activity. The DRD2-HEK293 cell line stably expressing D2 dopamine receptor can be used for screening agonists and antagonists of interactions between D2 and its ligands. The Hek293-DRD2 cAMP assay is based on HTRF technology. It measures changes of cAMP accumulation in response to Gi coupled GPCR activation or inhibition.
# Tox21 Assay Protocol Summary:
# DRD2-Hek293 cells were dispensed at 600 cells/3uL/well in 1536-well white plates using a Multidrop Dispenser. After the assay plates were incubated at a 37 C/5% CO2 incubator for 24 h, 1 uL of Ro20-1724 at final concentration of 0.1 mM was transferred to the assay plate by a Flying Reagent Dispenser. Following Ro20-1724 addition, 23 nL of compound dissolved in DMSO, positive controls or DMSO only was added to the assay plates via Wako pintool station. The assay plates were incubated at room temperature for 10 min. Next, 1 uL of mixture of NKH477 (final concentration at 200 nM) and quinpirole (final concentration at 12 nM) was added into the plates. After the assay plates were incubated at room temperature for an additional 30 min, 2.5 ul/well of cAMP-d2 and 2.5 ul/well of anti-cAMP-cryptate were added respectively into the assay plates using a Flying Reagent Dispenser. The plates were incubated at room temperature for 1 h. The fluorescence intensity in the plates was measured at 340 nm excitation and 665 & 620 nm emission by an Envision plate reader.
# On the % scale 0 is the no-effect control and ±100 the full control effect; potency means the concentration at half of the fitted maximal effect.
SMILES,"activity change, negative = inhibition",Potency
CN1CCN(c2c(F)cc3c(=O)c(C(=O)O)cn4c3c2SCC4)CC1,-0.208% [at 42.5 µM] (inactive),–
CCOC(=O)C1=NOC(c2ccccc2)(c2ccccc2)C1,3.32% (inactive),–
Cc1ccc2c(c1)C(=O)c1ccccc1C2=O,-9.23% (inactive),–
O=C(NC1CCN(CCc2c[nH]c3ccccc23)CC1)c1ccccc1,–,0.596 µM (active)
CCC(=O)c1cccc(Cl)c1,0.53% (inactive),–
COc1ccc(N)c([N+](=O)[O-])c1,-9.31% (inactive),–
OCCN(CCO)c1cccc(Cl)c1,0.556% (inactive),–
CCCSS/C(CCO)=C(\C)N(C=O)Cc1cnc(C)nc1N,-3.33% [at 42.5 µM] (inactive),–
Cc1oc(-c2ccccc2)nc1CCC(=O)c1ccc(CC2SC(=O)NC2=O)cc1 (stereo not given),6.17% [at 42.5 µM] (inactive),–
COc1cc(OC)nc(NC(=O)NS(=O)(=O)Nc2ccccc2C(=O)N(C)C)n1,-1.87% (inactive),–
COC(=O)CCCCCCCCC(=O)OC,7.56% (inactive),–
CC(=O)Oc1ccc(C2(c3ccc(OC(C)=O)cc3)C(=O)Nc3ccccc32)cc1,1.8% [at 42.5 µM] (inactive),–
c1cnc2c(n1)CCCC2,13.5% (inactive),–
O=C(OCC1CO1)C1CCCCC1C(=O)OCC1CO1 (stereo not given),8.96% (inactive),–
COc1cc(NS(=O)(=O)c2ccc(N)cc2)nc(OC)n1,-3.21% [at 42.5 µM] (inactive),–
O=C(O)C1(C(=O)O)CCC1.[NH2-].[NH2-].[Pt+2],3.74% [at 42.5 µM] (inactive),–
O=[N+]([O-])c1ccc(CO)cc1,-1.14% (inactive),–
CN=C(N)NC(=O)Nc1c(C)cccc1C,14.3% [at 42.5 µM] (inactive),–
C[C@@H]1CN(c2c(F)c(N)c3c(=O)c(C(=O)O)cn(C4CC4)c3c2F)C[C@H](C)N1,0.614% [at 18.9 µM] (inactive),–
COC(=O)CCCCC(CCSS/C(CCO)=C(\C)N(C=O)Cc1cnc(C)nc1N)SC(C)=O (stereo not given),-3.08% [at 42.5 µM] (inactive),–

SMILES,"activity change, negative = inhibition",Potency
CC(CN1CC(=O)NC(=O)C1)N1CC(=O)NC(=O)C1 (stereo not given),2.27% (inactive),–
CN1C(=O)N(C)C(O)C1O (stereo not given),15% (inactive),–
C[n+]1cc2c3c(ccc2c2ccc4cc5c(cc4c21)OCO5)OCO3,–,13 µM (active)
c1ccc(-c2nn[nH]n2)cc1,5.99% (inactive),–
CC(C)c1ccc(C(=O)N=C(N)N)cc1S(C)(=O)=O,-6.73% [at 42.5 µM] (inactive),–
CCOC(=O)C(C)O (stereo not given),-3.55% (inactive),–
CCCCC/C=C\CCC=O,6.45% (inactive),–
CCCCCCCCC(=O)Cl,14.1% (inactive),–
CCCCCCCCCCCCS(=O)(=O)Cl,-2.33% [at 18.9 µM] (inactive),–
C[C@H]1NCc2cc(-c3ccc4c(=O)c(C(=O)O)cn(C5CC5)c4c3OC(F)F)ccc21,-0.31% [at 18.9 µM] (inactive),–
C=CC(=O)O,10.7% [at 42.5 µM] (inactive),–
CC(C)C[P+](C)(CC(C)C)CC(C)C,-6.79% (inactive),–
COc1ccc(S(=O)(=O)N2c3ccc(Cl)cc3[C@@](O)(c3ccccc3Cl)[C@H]2C(=O)N2CCC[C@@H]2C(N)=O)cc1OC,-16.1% [at 42.5 µM] (inactive),–
CN=C(NC#N)Nc1ccc(C2=NNC(=O)CC2C)cc1 (stereo not given),-2.96% [at 42.5 µM] (inactive),–
CCOC(=O)C(=O)OCC,6% (inactive),–
Cn1cnc2ncnc(N)c21,-2.61% [at 42.5 µM] (inactive),–
CCCCOC(=O)C(C)O (stereo not given),-3.33% (inactive),–
Brc1ccc(-c2ccccc2)cc1,1.26% (inactive),–
Cc1cc(C)c(C=O)c(C)c1,-5.63% (inactive),–
CC[N+](C)(CC)CCOC(=O)C(O)(c1ccccc1)C1CCCCC1 (stereo not given),-7.77% [at 42.5 µM] (inactive),–
